Results from PubChem BioAssay (Tox21).
Inconclusive results are not listed. A call without a number means that no potency is given here. Calls of active or inactive are those of the source. Calls come from the whole dose curve; as a rule, active = well fitted cell-killing curve with a large enough effect in the repeat runs; inconclusive = weak or mixed curves, or effect the other way; inactive = no such curve, though single readings can be large or run the other way.

Experiment: qHTS assay to identify small molecule antagonists of the progesterone receptor (PR) signaling pathway - cell viability counter screen (AID 1346798); note: nearly all actives have a fitted effect of over 50% in size
Settings: PR-UAS-bla HEK293T viability, CellTiter-Glo luminescence, 16 h; series mostly up to 92.4 µM
Text: National Center for Advancing Translational Sciences [NCATS]
NIH Chemical Genomics Center [NCGC]
U.S. Environmental Protection Agency [EPA]
National Institutes of Environmental Health Sciences [NIEHS]
National Toxicology Program [NTP]
U.S. Food and Drug Administration [FDA]
Progesterone receptor (PR), a nuclear hormone receptor, plays an important role in development, metabolic homeostasis and reproduction. It is activated by the steroid hormone progesterone. Endocrine disrupting chemicals (EDCs) and their interactions with steroid hormone receptors like PR causes disruption of normal endocrine function. To identify the compounds that inhibit PR signaling, a PR-UAS-bla GripTite cell line i.e. PR-UAS-bla HEK293T (Invitrogen, Carlsbad, CA, USA) containing a beta-lactamase reporter gene under the control of an UAS response element was used to screen Tox21 10K compound library. The cytotoxicity of the Tox21 compound library against the PR-bla cell line was tested in parallel by measuring the cell viability using CellTiter-Glo assay in the same wells.
Tox21 Assay Protocol Summary:
PR-UAS-bla HEK293T cells were dispensed at 3,000 cells/4 uL of assay medium containing 2% charcoal stripped FBS per well into black wall/clear-bottom 1536-well plates using a Multidrop Combi (ThermoFisher Scientific, Waltham, MA) dispenser. After the assay plates were incubated at a 37C and 5% CO2 for 4 hr, 23 nL of compounds dissolved in DMSO, positive controls or DMSO only was transferred to the assay plate by a Pintool station (Kalypsys, San Diego, CA), followed by addition of 1 uL of R5020 in assay medium using a Flying Reagent Dispenser (FRD, Aurora Discovery, San Diego, CA). The plates were incubated at 37C and 5% CO2 for 16 hr. Then 1 uL of LiveBLAzer B/G FRET substrate was added using a Flying Reagent Dispenser, the plates were incubated at room temperature for 2 hours, and fluorescence intensity was measured by an Envision plate reader (PerkinElmer, Shelton, CT). For cell viability readout that measures cytotoxicity, 4 uL/well of CellTiter-Glo reagent was added into the assay plates using a FRD. After 30 min incubation at room temperature, the luminescence intensity in the plates was measured using a ViewLux (PerkinElmer) plate reader.

Row | SMILES | Potency
1 | CC(=O)OC/C=C(\C)CCC=C(C)C | inactive
2 | CC(=O)OCc1ccc2c(c1)OCO2 | inactive
3 | O=C1C(N(CO)C(=O)NCO)N(CO)C(=O)N1CO (stereo not given) | inactive
4 | Cc1ccc(C(C)C)cc1 | inactive
5 | Cc1nnc(NS(=O)(=O)c2ccc(N)cc2)s1 | inactive
6 | COc1ccc(N)c(OC)c1 | inactive
7 | OC1CCCCC1 | inactive
8 | CCCN(CCC)C(=O)SCC | inactive
9 | O=C(O)C1=NN(c2ccc(S(=O)(=O)O)cc2)C(=O)C1 | inactive
10 | OC[C@H]1O[C@@H](Oc2ccc(O)cc2)[C@H](O)[C@@H](O)[C@@H]1O | inactive
11 | Cc1ccncc1 | inactive
12 | COC(=O)/C=C\C(=O)OC | inactive
13 | Cc1cccc(C)c1[N+](=O)[O-] | inactive
14 | CCN(CC)CCNC(=O)c1ccc(N)cc1 | inactive
15 | CO[Si](CCCNCCN)(OC)OC | inactive
16 | Cc1cc(C)c(O)c(C)c1 | inactive
17 | NCCNCCNCCN | inactive
18 | CN=C(NC#N)NCCSCc1nc[nH]c1C | inactive
19 | CC(C)(CO)CO | inactive
20 | N#CCC(=O)O | inactive

Row | SMILES | Potency
21 | CCOC(=O)CC(=O)OCC | inactive
22 | CC(C)c1ccc(C(C)C)cc1 | inactive
23 | Cc1ccc(C)c(S(=O)(=O)O)c1 | inactive
24 | CCc1cccc(O)c1 | inactive
25 | C[Si](C)(C)N[Si](C)(C)C | inactive
26 | NC1CCCCC1N (stereo not given) | inactive
27 | CC1(C)C(=O)N(Cl)C(=O)N1Cl | inactive
28 | Cc1ccccc1Cl | inactive
29 | O=C1CCCCCCCCCCC1 | inactive
30 | CC[N+](CC)(CC(=O)Nc1c(C)cccc1C)Cc1ccccc1 | inactive
31 | COc1cc(NC(=O)CC(C)=O)c(OC)cc1Cl | inactive
32 | OCC(CO)(CO)CO | inactive
33 | Nc1cccc(C(F)(F)F)c1 | inactive
34 | NC(=O)NC(N)=O | inactive
35 | N[C@@H](Cc1cc(I)c(Oc2ccc(O)c(I)c2)c(I)c1)C(=O)O | inactive
36 | C1CCCNCC1 | inactive
37 | O=C1OC(=O)c2c(Cl)c(Cl)c(Cl)c(Cl)c21 | inactive
38 | O=c1c(O)c(-c2ccc(O)c(O)c2)oc2cc(O)cc(O)c12 | inactive
39 | CCCCCCC(=O)O | inactive
40 | CCCCCCCCC(=O)O | inactive
